# Laboratory results taken from PubChem BioAssay (NCATS).
# Inconclusive results are not listed. Unmarked numbers belong to inactive results. Calls of active or inactive are those of the source. Calls come from the whole dose curve; as a rule, active = well fitted inhibition curve with a large enough effect; inconclusive = small, poorly fitted or top-dose-only effect; inactive = no such curve, though single readings can be large or run the other way.
# Molecular target: Rap guanine nucleotide exchange factor 4 (Homo sapiens) (UniProt Q8WZA2)
# Assay: Confirmatory qHTS for antagonist of cAMP-regulated guanine nucleotide exchange factor 4 (EPAC2) (AID 1645885); note: nearly all actives have a fitted effect of over 25% in size
# Conditions: EPAC2 Rap1B-BODIPY-GDP exchange fluorescence, biochemical; series mostly up to 12.7 µM; activity change, negative = inhibition: at the top concentration
# % is set by controls: 0 for no effect and ±100 for the full control effect; potency is the fitted concentration of half-maximal effect.
# Chain of Rap guanine nucleotide exchange factor 4 (Homo sapiens) (Q8WZA2 whole entry, looked up): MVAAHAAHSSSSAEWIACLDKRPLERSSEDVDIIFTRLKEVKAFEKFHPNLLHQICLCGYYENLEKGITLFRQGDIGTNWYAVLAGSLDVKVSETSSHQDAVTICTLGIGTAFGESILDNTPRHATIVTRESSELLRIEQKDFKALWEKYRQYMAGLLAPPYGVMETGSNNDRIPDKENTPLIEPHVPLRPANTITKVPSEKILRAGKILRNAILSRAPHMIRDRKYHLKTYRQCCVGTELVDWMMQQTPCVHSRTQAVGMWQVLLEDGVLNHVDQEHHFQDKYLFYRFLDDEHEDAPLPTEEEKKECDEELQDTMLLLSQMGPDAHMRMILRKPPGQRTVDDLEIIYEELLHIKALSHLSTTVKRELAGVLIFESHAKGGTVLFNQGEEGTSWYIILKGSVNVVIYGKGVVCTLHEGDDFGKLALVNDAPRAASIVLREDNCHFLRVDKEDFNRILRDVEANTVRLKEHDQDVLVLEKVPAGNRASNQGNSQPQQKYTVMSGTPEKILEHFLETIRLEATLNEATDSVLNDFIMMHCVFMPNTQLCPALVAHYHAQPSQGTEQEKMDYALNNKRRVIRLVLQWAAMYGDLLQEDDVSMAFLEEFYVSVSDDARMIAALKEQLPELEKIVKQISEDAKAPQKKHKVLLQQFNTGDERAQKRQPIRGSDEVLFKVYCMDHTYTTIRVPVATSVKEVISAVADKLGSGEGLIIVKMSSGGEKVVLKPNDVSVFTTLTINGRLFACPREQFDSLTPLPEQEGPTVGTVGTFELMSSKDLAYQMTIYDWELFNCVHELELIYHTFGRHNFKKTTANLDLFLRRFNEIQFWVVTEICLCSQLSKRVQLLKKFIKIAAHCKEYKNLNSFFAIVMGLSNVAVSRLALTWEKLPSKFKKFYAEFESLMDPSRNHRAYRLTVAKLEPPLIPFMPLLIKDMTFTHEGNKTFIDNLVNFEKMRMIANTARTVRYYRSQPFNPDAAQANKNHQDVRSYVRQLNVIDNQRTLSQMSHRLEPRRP
SMILES,"activity change, negative = inhibition",Potency,outcome
CCOc1cc(CNc2ccc(O)cc2)cc(Cl)c1OCc1ccccc1,-13.2%,–,–
COc1ccc(/C=N/NC(=O)c2[nH]c3ccc(Br)cc3c2-c2ccccc2)c(C(=O)O)c1OC,-13.3%,–,–
Cc1cc(/C=C2\SC(=S)NC2=O)c(C)n1-c1cccc(O)c1,-22.4% [at 114 µM],–,–
C#Cc1ccc([C@@H]2C=C(C(=O)OCC=C)O[C@H](OCc3ccc(CO)cc3)C2)cc1,-19.5%,–,–
Oc1ccc(NCc2cccc(OCc3ccccc3)c2)cc1,-24.2% [at 114 µM],–,–
Fc1ccc(/C=C2\CCCC3=C2Nc2ncnn2C3c2ccc(F)cc2)cc1 (centres undefined),-7%,–,–
COc1cccc(/C=C2\SC(=S)NC2=O)c1OS(=O)(=O)c1ccc(NC(C)=O)cc1,-15.4%,–,–
CN(C)S(=O)(=O)c1ccc(N2CCCC2)c(C(=O)NCC2COc3ccccc3O2)c1 (centres undefined),–,30.1 µM (active),–
CC(CNC(=O)c1sc2ncccc2c1-n1cccc1)c1ccccc1 (centres undefined),-9.33%,–,–
Cc1cc(N2CCOCC2)ccc1/C=C1/SC(=O)NC1=O,-27.3% [at 114 µM],–,–
CC1=NN(c2ccccc2)C(=O)C1C(=O)c1cc([N+](=O)[O-])cc([N+](=O)[O-])c1 (centres undefined),59.9% [at 114 µM],–,–
COc1ccc(NC(=O)Cn2ncc(Cl)c(Cl)c2=O)cc1S(=O)(=O)N1CCOCC1,-1.55%,–,–
COc1ccccc1NC(=O)c1ccccc1NS(=O)(=O)c1cccs1,–,–,inactive
O=C(Nc1ccccc1)C1=C(O)CC(c2ccc(Cl)cc2)N2CCN=C12 (centres undefined),-12.2% [at 114 µM],–,–
CCCCn1c(COc2cccc(OC)c2)nc2ccccc21,–,–,inactive [at 12.7 µM]
CCC(C)Cn1c(O)cc2nn(-c3nc4ccccc4s3)c(=O)c-2c1C (centres undefined),-23.8%,–,–
Cc1ccc(-n2nc3ccc(NC(=O)/C=C/c4ccco4)cc3n2)cc1C,120% [at 114 µM],–,–
COCCN1C(=O)c2[nH]nc(-c3ccccc3O)c2C1c1ccc(Cl)c(Cl)c1 (centres undefined),-8.28%,–,–
COc1ccc(OC)c(NC(=O)C(C)Oc2ccc(Br)cc2)c1 (centres undefined),–,–,inactive
CCc1nc2c(OCc3ccc(OC(F)F)cc3)cccn2c1N(C)C(=O)c1cccs1,18.5% [at 114 µM],–,–
Cc1cc(C)c(S(=O)(=O)c2ccccc2)c(OC(=O)c2c(F)cccc2F)n1,-20%,–,–
COc1cc(OC)c(NC(=O)CN(C)S(=O)(=O)c2ccc(-c3ccc(=O)[nH]n3)s2)cc1Cl,58.6% [at 114 µM],–,–
O=C(O)c1ccc(N/N=C/c2ccc(-c3ccccc3Cl)o2)cc1,-11.8%,–,–
COc1cn(-c2ccccc2)nc1C(=O)Nc1ccc(C)cc1Cl,–,95.3 µM (active),–
